# PubChem BioAssay (EPA / NIEHS)
# Several values for one entry are separate records, joined by “and”; a condition that tells them apart may be missing. Identical values can stand only once. The source holds several records for some structures; these can differ, active in one and inactive in another. Activity calls are given as the source filed them. How the source made its calls: active means hit-call score of the fitted dose curve at least 0.9, where 1 is the maximum; inactive means score below 0.9.
# Read-out: Monocyte Chemoattractant Protein-1 (MCP1), CCL2 (gene 6347)
# Experiment: BSK_LPS_MCP1: BioMAP Diversity Plus: LPS Assay for Monocyte Chemoattractant Protein-1 (MCP1) Biomarker Activity (AID 2283081);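 on AC50: secreted MCP-1 protein quantified by ELISA in culture supernatant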
# Details: primary human HUVEC with PBMC; actives raise or lower the signal
# Outline: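 Secreted MCP-1 read by ELISA at 24 h post-dosing in an LPS-activated co-culture of endothelial cells with peripheral blood mononuclear cells. Fits run in both directions, DMSO as baseline; parallel SRB staining tracks overt cytotoxicity.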
Structure (SMILES),outcome,AC50
O=C(O)CCC(F)(F)C(F)(F)C(F)(F)C(F)(F)C(F)(F)F,inactive,
COc1cccc(O)c1,inactive,
NC(=NCCCCCCN=C(N)/N=C(\N)Nc1ccc(Cl)cc1)/N=C(\N)Nc1ccc(Cl)cc1,,4.95 µM (active)
Clc1ccc(Nc2nnc(Cc3ccncc3)c3ccccc23)cc1,inactive,
O=C(CC(=O)C(F)(F)C(F)(F)C(F)(F)F)c1cccs1,,30 µM (active) and 40.4 µM (active)
CCCCCCCCCCCCCCCCCC[N+](C)(C)Cc1ccccc1,,2.97 µM (active)
Oc1c(Cl)cc(Cl)cc1Sc1cc(Cl)cc(Cl)c1O,,31.4 µM (active) and 30.1 µM (active)
CCCCCCCCCCCC,inactive,36.3 µM (active)
O=C(O)C(F)(F)OC(F)(F)C(F)(F)OC(F)(F)C(F)(F)OC(F)(F)C(F)(F)C(F)(F)C(F)(F)F,,52.4 µM (active) and 46.7 µM (active)
OCCN1CN(CCO)CN(CCO)C1,,13.1 µM (active)
Cc1cccc2c1ccc1ccccc12,inactive,
O=P(O)(O)CCC(F)(F)C(F)(F)C(F)(F)C(F)(F)C(F)(F)C(F)(F)F,inactive,
O=C(NCc1ncc(C(F)(F)F)cc1Cl)c1c(Cl)cccc1Cl,inactive,
CCCCCCCCCCCCOS(=O)(=O)O,inactive,
O=C(CCCN1CCC(O)(c2ccc(Cl)cc2)CC1)c1ccc(F)cc1,,29 µM (active)
CCCCCCCCCCCCCCC,inactive,
O=S(=O)(O)C(F)(F)C(F)(F)C(F)(F)C(F)(F)C(F)(F)C(F)(F)C(F)(F)C(F)(F)C(F)(F)C(F)(F)F,inactive,6.6 µM (active)
OCC(F)(F)C(F)(F)C(F)(F)C(F)(F)C(F)(F)C(F)(F)C(F)(F)C(F)(F)C(F)(F)C(F)(F)C(F)(F)F,inactive,
CN(Cc1cnc2nc(N)nc(N)c2n1)c1ccc(C(=O)N[C@@H](CCC(=O)O)C(=O)O)cc1,inactive,0.1 µM (active)
Cc1ccc(N=Nc2c(O)ccc3ccccc23)c(C)c1,inactive,
CN(CCO)S(=O)(=O)C(F)(F)C(F)(F)C(F)(F)C(F)(F)C(F)(F)C(F)(F)C(F)(F)C(F)(F)F,inactive,
O=P(O)(O)CCC(F)(F)C(F)(F)C(F)(F)C(F)(F)C(F)(F)C(F)(F)C(F)(F)C(F)(F)F,inactive,
O=C(c1ccccc1)c1ccccc1,inactive,
Cc1[nH]nc2c1N=C(c1ccccc1Cl)c1cc([N+](=O)[O-])ccc1N2,,5.17 µM (active)
OCC(CO)(CBr)CBr,inactive,
O=C1c2ccc(O)c(O)c2C(=O)c2c(O)ccc(O)c21,inactive,
COC1=CC(=O)C[C@@H](C)[C@]12Oc1c(Cl)c(OC)cc(OC)c1C2=O,inactive,
N=C(N)c1ccc(OCCCCCOc2ccc(C(=N)N)cc2)cc1,inactive,

# Read-out: not listed separately
# Experiment: BSK_LPS_PGE2: BioMAP Diversity Plus: LPS Assay for Prostaglandin E2 (PGE2) Biomarker Activity (AID 2283082);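 on AC50: secreted prostaglandin E2 measured by ELISA in LPS-stimulated co-culture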
# Details: primary human HUVEC with PBMC; actives raise or lower the signal
# Outline: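 HUVEC plus PBMC co-culture stimulated with LPS; secreted PGE2 quantified by ELISA 24 h after chemical dosing. Activity fitted bidirectionally against DMSO as negative control and baseline; parallel SRB total-protein staining served as cytotoxicity check.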
Structure (SMILES),outcome,AC50
O=C(O)CCC(F)(F)C(F)(F)C(F)(F)C(F)(F)C(F)(F)F,inactive,
COc1cccc(O)c1,inactive,
NC(=NCCCCCCN=C(N)/N=C(\N)Nc1ccc(Cl)cc1)/N=C(\N)Nc1ccc(Cl)cc1,inactive,
Clc1ccc(Nc2nnc(Cc3ccncc3)c3ccccc23)cc1,inactive,
O=C(CC(=O)C(F)(F)C(F)(F)C(F)(F)F)c1cccs1,inactive,
CCCCCCCCCCCCCCCCCC[N+](C)(C)Cc1ccccc1,inactive,
Oc1c(Cl)cc(Cl)cc1Sc1cc(Cl)cc(Cl)c1O,inactive,20 µM (active)
CCCCCCCCCCCC,,12.9 µM (active) and 14 µM (active)
O=C(O)C(F)(F)OC(F)(F)C(F)(F)OC(F)(F)C(F)(F)OC(F)(F)C(F)(F)C(F)(F)C(F)(F)F,,37.8 µM (active) and 25.8 µM (active)
OCCN1CN(CCO)CN(CCO)C1,inactive,
Cc1cccc2c1ccc1ccccc12,inactive,
O=P(O)(O)CCC(F)(F)C(F)(F)C(F)(F)C(F)(F)C(F)(F)C(F)(F)F,inactive,
O=C(NCc1ncc(C(F)(F)F)cc1Cl)c1c(Cl)cccc1Cl,inactive,
CCCCCCCCCCCCOS(=O)(=O)O,inactive,
O=C(CCCN1CCC(O)(c2ccc(Cl)cc2)CC1)c1ccc(F)cc1,inactive,
CCCCCCCCCCCCCCC,inactive,
O=S(=O)(O)C(F)(F)C(F)(F)C(F)(F)C(F)(F)C(F)(F)C(F)(F)C(F)(F)C(F)(F)C(F)(F)C(F)(F)F,inactive,
OCC(F)(F)C(F)(F)C(F)(F)C(F)(F)C(F)(F)C(F)(F)C(F)(F)C(F)(F)C(F)(F)C(F)(F)C(F)(F)F,,42.7 nM (active) and 227 nM (active)
CN(Cc1cnc2nc(N)nc(N)c2n1)c1ccc(C(=O)N[C@@H](CCC(=O)O)C(=O)O)cc1,inactive,
Cc1ccc(N=Nc2c(O)ccc3ccccc23)c(C)c1,inactive,
CN(CCO)S(=O)(=O)C(F)(F)C(F)(F)C(F)(F)C(F)(F)C(F)(F)C(F)(F)C(F)(F)C(F)(F)F,inactive,
O=P(O)(O)CCC(F)(F)C(F)(F)C(F)(F)C(F)(F)C(F)(F)C(F)(F)C(F)(F)C(F)(F)F,inactive,30 µM (active)
O=C(c1ccccc1)c1ccccc1,,0.569 µM (active)
Cc1[nH]nc2c1N=C(c1ccccc1Cl)c1cc([N+](=O)[O-])ccc1N2,,2.36 µM (active)
OCC(CO)(CBr)CBr,inactive,
O=C1c2ccc(O)c(O)c2C(=O)c2c(O)ccc(O)c21,inactive,
COC1=CC(=O)C[C@@H](C)[C@]12Oc1c(Cl)c(OC)cc(OC)c1C2=O,inactive,
N=C(N)c1ccc(OCCCCCOc2ccc(C(=N)N)cc2)cc1,inactive,
